Assay in all cases: DAPPL (digital affinity profiling via proximity ligation, sequencing); 10 mM Tris-HCl pH 7.5, 50 mM NaCl, 1 mM DTT, 4% glycerol, room temperature, 30 min; GST-TFs on glutathione beads, 16-mer random dsDNA library, 0.1% formaldehyde crosslink after washing; high values mean tight binding
Assay [1] concerns the target T1, FEV (Homo sapiens, UniProt Q99581 1-238).
T1 sequence: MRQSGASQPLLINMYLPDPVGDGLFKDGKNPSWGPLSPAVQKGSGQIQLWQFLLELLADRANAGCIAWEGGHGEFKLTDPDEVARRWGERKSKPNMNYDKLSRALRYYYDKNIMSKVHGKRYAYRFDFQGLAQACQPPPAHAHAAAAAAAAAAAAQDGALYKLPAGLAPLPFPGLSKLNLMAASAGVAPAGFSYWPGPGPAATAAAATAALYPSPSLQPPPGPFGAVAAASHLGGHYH
As to conditions: protein: recombinant; tags: N-terminal GST; dsDNA, one strand shown. The essentials: (§1)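 After expression in yeast as GST fusions, human transcription factors were bound to glutathione beads, DNA-barcoded and mixed with a tag-only sample. The pools were incubated with 200 nmole of a 16-mer random double-stranded DNA library in Tris/NaCl/DTT/glycerol buffer (30 min, room temperature), washed and crosslinked with 0.1% formaldehyde. Proximity ligation with BsaI/T4 ligase ran for 1 h at 37 °C, before PCR amplification and sequencing on an Illumina NextSeq500. Binding signal is a hexamer's read frequency for a factor divided by its frequency for the tag-only sample.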

Assay [2] deals with ETV5 (Homo sapiens, UniProt P41161 1-510). As to conditions: protein: recombinant; tags: N-terminal GST; dsDNA, one strand shown. The essentials:
as §1

For assay [3], the target named is HSF1 (Homo sapiens, UniProt Q00613 1-529). As to conditions: protein: recombinant; tags: N-terminal GST; chain copies: 3; dsDNA, one strand shown. An outline of the steps: as §1
HSF1, sequence (Q00613 whole entry): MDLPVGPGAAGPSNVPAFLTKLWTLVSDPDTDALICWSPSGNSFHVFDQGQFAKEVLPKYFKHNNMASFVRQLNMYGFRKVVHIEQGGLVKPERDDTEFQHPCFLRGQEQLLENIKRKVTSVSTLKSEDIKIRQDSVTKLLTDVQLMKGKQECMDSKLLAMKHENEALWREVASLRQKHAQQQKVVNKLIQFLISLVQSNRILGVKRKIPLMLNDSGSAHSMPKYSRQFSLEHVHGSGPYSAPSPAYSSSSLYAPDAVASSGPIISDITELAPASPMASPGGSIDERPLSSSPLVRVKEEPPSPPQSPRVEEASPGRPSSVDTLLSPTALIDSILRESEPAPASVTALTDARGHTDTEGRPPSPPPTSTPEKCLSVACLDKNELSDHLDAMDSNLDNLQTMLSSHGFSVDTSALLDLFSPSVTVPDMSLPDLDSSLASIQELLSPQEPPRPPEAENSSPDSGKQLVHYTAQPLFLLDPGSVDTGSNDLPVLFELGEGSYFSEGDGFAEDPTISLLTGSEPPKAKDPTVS
Assay [4] addresses T2, SPIC (Homo sapiens, UniProt Q8N5J4 1-248).
T2 sequence: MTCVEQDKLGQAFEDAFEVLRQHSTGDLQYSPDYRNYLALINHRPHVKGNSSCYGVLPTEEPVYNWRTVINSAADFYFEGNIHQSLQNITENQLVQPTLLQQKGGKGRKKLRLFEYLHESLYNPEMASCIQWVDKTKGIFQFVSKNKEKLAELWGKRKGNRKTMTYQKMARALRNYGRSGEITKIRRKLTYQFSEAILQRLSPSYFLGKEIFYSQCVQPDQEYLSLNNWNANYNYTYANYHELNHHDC
As to conditions: protein: recombinant; tags: N-terminal GST; dsDNA, one strand shown. The essentials: as §1

Assay [5] concerns the target ELF4 (Homo sapiens, UniProt Q99607 1-663). As to conditions: protein: recombinant; tags: N-terminal GST; dsDNA, one strand shown. The essentials:
as §1

Assay [6] has as its target T3, ELK4 (Homo sapiens, UniProt P28324-2 1-405).
T3 sequence: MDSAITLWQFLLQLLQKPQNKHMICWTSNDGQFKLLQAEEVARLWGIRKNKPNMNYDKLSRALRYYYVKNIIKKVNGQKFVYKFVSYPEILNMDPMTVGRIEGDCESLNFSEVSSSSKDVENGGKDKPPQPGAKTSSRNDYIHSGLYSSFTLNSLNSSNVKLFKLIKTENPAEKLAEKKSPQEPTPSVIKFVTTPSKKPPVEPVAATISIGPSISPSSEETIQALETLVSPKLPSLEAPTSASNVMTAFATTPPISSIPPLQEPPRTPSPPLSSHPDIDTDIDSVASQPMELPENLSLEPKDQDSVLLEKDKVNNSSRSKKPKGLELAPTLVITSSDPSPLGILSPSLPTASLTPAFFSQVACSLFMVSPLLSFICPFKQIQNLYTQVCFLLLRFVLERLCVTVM
As to conditions: protein: recombinant; tags: N-terminal GST; dsDNA, one strand shown. The essentials:
as §1

Assay [7] concerns the target T4, ETV2 (Homo sapiens, UniProt O00321 1-342).
T4 sequence: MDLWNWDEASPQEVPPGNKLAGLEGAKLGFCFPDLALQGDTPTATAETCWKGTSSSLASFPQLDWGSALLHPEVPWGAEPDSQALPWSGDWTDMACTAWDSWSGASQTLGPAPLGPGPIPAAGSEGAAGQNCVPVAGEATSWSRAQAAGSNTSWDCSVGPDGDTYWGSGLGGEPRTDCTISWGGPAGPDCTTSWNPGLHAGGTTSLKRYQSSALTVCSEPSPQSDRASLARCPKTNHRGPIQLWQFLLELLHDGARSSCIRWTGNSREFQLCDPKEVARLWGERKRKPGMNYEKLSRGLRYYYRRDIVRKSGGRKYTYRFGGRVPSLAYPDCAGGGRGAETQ
As to conditions: protein: recombinant; tags: N-terminal GST; dsDNA, one strand shown. An outline of the steps: as §1

The target of assay [8] is T5, ELF3 (Homo sapiens, UniProt P78545 1-371).
T5 sequence: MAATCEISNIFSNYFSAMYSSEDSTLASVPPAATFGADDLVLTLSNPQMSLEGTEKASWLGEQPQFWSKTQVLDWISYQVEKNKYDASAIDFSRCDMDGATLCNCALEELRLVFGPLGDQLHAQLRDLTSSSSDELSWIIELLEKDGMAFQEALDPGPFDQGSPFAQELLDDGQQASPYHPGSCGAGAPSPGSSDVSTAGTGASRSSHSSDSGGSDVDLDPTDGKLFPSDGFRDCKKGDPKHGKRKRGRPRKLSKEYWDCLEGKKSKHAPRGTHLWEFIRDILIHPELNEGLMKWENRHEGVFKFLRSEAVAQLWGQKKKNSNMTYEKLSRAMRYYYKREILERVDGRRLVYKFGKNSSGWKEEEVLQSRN
As to conditions: protein: recombinant; tags: N-terminal GST; dsDNA, one strand shown. The essentials: as §1

Assay [9] has as its target CRX (Homo sapiens, UniProt O43186 1-299). As to conditions: protein: recombinant; tags: N-terminal GST; dsDNA, one strand shown. The essentials: as §1
Assay [10] concerns the target ETV1 (Homo sapiens, UniProt P50549 1-477). As to conditions: protein: recombinant; tags: N-terminal GST; dsDNA, one strand shown. An outline of the steps: as §1
Assay [11] addresses T6, ERF (Homo sapiens, UniProt P50548 1-548).
T6 sequence: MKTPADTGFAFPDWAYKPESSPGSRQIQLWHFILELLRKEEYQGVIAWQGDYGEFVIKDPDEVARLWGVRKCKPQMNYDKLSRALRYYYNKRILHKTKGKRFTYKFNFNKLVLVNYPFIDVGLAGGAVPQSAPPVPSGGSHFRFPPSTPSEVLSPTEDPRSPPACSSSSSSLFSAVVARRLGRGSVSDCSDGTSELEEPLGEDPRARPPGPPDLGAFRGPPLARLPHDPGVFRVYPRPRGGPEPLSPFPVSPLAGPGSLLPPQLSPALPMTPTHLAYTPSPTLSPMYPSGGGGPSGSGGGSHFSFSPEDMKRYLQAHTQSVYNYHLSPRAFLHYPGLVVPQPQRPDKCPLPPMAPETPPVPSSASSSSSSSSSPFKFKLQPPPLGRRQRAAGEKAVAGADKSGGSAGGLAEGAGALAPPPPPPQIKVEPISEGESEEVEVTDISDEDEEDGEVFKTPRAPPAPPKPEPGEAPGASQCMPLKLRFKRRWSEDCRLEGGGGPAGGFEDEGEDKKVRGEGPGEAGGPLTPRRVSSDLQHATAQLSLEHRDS
As to conditions: protein: recombinant; tags: N-terminal GST; dsDNA, one strand shown. An outline of the steps: as §1

For assay [12], the target named is T7, ETV3L (Homo sapiens, UniProt Q6ZN32 1-361).
T7 sequence: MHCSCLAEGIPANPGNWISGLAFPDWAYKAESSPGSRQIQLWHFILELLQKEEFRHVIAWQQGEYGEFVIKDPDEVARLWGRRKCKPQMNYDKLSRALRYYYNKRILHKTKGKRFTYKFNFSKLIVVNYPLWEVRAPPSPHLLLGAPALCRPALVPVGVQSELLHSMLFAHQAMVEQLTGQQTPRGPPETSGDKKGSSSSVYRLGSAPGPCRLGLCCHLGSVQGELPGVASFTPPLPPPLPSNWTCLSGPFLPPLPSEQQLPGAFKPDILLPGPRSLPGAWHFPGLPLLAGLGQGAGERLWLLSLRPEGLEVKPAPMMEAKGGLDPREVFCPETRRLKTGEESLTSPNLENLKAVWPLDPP
As to conditions: protein: recombinant; tags: N-terminal GST; dsDNA, one strand shown. The essentials:
as §1

Assay [13] addresses T8, ETS2 (Homo sapiens, UniProt P15036 1-469).
T8 sequence: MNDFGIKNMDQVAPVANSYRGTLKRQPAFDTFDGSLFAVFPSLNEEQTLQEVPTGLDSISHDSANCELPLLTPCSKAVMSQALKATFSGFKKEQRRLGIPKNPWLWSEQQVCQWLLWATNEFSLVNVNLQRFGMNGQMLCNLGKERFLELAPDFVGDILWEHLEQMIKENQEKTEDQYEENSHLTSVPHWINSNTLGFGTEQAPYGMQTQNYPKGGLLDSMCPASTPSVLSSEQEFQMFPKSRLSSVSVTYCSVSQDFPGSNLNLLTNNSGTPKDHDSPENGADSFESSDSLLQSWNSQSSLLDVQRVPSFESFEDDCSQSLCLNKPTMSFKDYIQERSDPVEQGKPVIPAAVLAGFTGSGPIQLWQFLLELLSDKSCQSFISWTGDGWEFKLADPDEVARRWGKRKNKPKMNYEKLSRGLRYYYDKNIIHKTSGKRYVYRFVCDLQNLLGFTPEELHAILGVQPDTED
As to conditions: protein: recombinant; tags: N-terminal GST; dsDNA, one strand shown. An outline of the steps: as §1

Assay [14] addresses T9, SPDEF (Homo sapiens, UniProt O95238 1-335).
T9 sequence: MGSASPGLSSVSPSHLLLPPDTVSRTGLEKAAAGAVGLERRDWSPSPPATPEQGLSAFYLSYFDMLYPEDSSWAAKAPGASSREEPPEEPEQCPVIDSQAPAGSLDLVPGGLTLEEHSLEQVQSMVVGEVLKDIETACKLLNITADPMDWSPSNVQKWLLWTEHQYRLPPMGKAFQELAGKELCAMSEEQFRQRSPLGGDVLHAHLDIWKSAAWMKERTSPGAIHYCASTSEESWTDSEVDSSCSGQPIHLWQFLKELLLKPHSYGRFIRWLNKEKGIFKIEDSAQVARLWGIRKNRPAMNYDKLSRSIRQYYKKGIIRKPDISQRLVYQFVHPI
As to conditions: protein: recombinant; tags: N-terminal GST; dsDNA, one strand shown. An outline of the steps:
as §1

The target of assay [15] is T10, ETV7 (Homo sapiens, UniProt Q9Y603 1-341).
T10 sequence: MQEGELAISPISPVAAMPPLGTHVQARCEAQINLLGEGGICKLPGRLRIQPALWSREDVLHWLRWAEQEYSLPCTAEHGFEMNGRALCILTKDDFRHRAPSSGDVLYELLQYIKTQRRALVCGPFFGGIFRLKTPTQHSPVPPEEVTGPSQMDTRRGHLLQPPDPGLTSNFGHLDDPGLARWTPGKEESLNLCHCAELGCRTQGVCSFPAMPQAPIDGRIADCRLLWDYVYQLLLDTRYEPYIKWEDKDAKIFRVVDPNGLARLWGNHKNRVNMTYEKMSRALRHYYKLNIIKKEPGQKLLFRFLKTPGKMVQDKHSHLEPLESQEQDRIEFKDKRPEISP
As to conditions: protein: recombinant; tags: N-terminal GST; dsDNA, one strand shown. An outline of the steps: as §1

The target of assay [16] is T11, ELF5 (Homo sapiens, UniProt Q9UKW6-2 1-255).
T11 sequence: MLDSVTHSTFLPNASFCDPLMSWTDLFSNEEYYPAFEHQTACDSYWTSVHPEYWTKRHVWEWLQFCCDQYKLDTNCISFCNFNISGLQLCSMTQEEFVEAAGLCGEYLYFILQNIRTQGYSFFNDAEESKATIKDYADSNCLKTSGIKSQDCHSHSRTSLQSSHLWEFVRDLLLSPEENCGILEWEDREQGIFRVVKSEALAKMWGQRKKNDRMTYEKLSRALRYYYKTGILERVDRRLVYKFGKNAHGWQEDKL
As to conditions: protein: recombinant; tags: N-terminal GST; dsDNA, one strand shown. The essentials: as §1

Assay [17] addresses T12, ETV3 (Homo sapiens, UniProt P41162-2 1-143).
T12 sequence: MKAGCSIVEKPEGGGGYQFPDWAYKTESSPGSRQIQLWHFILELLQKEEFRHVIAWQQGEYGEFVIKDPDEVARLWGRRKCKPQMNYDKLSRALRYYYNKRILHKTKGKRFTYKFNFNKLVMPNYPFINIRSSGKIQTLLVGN
As to conditions: protein: recombinant; tags: N-terminal GST; dsDNA, one strand shown. The essentials:
as §1

For assay [18], the target named is ETV6 (Homo sapiens, UniProt P41212 1-452). As to conditions: protein: recombinant; tags: N-terminal GST; dsDNA, one strand shown. The essentials:
as §1

ETV1, sequence (P50549 whole entry): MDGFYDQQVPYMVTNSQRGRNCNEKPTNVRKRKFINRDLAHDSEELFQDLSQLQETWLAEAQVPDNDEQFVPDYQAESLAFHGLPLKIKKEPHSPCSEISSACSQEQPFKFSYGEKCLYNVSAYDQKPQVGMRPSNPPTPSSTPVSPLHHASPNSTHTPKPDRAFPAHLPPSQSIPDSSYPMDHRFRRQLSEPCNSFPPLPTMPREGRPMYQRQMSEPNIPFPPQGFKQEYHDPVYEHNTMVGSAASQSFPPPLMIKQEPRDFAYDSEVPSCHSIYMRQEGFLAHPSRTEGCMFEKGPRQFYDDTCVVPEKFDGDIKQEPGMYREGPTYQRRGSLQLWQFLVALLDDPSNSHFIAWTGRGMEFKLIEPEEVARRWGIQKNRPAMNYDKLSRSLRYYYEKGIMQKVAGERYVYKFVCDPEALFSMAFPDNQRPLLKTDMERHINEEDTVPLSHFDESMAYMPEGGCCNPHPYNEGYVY
ETV6, sequence (P41212 whole entry): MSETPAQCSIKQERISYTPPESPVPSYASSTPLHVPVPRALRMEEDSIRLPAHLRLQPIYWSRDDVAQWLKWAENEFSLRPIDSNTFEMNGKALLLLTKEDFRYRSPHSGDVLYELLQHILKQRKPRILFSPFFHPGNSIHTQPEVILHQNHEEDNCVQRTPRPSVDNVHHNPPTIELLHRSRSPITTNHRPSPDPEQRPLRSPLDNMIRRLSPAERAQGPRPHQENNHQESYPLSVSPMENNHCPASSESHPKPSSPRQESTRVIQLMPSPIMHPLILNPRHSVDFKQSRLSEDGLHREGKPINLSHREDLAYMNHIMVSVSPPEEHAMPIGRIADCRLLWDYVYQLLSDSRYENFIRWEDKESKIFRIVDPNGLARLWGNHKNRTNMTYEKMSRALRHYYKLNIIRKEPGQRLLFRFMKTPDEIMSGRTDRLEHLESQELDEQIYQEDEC
CRX, sequence (O43186 whole entry): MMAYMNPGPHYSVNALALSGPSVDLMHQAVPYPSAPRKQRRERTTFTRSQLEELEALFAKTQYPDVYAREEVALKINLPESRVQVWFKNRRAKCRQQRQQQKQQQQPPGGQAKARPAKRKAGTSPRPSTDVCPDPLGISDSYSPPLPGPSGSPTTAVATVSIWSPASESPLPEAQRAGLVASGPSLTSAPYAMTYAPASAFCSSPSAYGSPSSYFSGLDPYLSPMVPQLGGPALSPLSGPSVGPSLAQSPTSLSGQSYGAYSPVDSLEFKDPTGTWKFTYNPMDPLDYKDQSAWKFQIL
ETV5, sequence (P41161 whole entry): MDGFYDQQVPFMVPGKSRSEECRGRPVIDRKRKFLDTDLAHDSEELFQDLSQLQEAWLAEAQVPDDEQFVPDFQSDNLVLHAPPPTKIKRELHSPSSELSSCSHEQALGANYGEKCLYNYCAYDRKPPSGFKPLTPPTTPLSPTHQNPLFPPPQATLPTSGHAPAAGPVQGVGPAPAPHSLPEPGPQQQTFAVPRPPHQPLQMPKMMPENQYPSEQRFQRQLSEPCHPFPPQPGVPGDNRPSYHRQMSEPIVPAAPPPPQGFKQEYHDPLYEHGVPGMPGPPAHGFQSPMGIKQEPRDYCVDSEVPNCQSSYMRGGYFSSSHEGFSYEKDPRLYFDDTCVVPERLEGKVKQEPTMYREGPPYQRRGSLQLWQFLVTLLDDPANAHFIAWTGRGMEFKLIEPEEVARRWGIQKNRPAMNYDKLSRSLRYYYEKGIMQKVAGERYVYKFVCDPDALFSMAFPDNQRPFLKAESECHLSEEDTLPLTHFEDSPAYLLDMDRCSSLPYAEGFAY
ELF4, sequence (Q99607 whole entry): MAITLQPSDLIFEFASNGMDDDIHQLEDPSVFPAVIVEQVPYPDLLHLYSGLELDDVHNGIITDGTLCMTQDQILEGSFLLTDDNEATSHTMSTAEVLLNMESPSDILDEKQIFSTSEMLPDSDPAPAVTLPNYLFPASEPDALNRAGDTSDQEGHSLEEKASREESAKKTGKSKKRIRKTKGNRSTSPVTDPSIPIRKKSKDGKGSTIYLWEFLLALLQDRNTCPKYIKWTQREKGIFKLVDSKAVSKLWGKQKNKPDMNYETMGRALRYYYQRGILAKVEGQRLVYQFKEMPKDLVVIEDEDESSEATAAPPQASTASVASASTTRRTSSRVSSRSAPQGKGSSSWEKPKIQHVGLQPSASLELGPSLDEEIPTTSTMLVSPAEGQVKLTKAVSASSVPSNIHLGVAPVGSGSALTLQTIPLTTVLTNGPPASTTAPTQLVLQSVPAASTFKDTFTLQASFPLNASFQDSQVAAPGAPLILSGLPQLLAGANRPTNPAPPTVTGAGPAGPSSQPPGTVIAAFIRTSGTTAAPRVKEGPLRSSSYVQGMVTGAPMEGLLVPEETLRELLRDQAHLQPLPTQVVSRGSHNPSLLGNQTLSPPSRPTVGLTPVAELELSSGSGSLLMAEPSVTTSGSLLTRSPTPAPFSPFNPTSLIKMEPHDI

On to CATCTA, for which the binding signal in assay [1] was 1.14 fold enrichment (6-mer frequency, TF over GST control); in assay [2], 1.15 fold enrichment (6-mer frequency, TF over GST control); in assay [3] it was 1.47 fold enrichment (6-mer frequency, TF over GST control); in assay [4], 1.34 fold enrichment (6-mer frequency, TF over GST control); in assay [5] it was 1.17 fold enrichment (6-mer frequency, TF over GST control); in assay [6], 1.33 fold enrichment (6-mer frequency, TF over GST control). In addition, the binding signal in assay [7] was 1.1 fold enrichment (6-mer frequency, TF over GST control); in assay [8], 1.33 fold enrichment (6-mer frequency, TF over GST control); in assay [9], 1.29 fold enrichment (6-mer frequency, TF over GST control); in assay [10], 1.16 fold enrichment (6-mer frequency, TF over GST control); in assay [11], 1.19 fold enrichment (6-mer frequency, TF over GST control); in assay [12] it was 1.16 fold enrichment (6-mer frequency, TF over GST control). For the same sequence, the binding signal was 1.13 fold enrichment (6-mer frequency, TF over GST control) in [13]; 1.07 fold enrichment (6-mer frequency, TF over GST control) in assay [14]; 1.21 fold enrichment (6-mer frequency, TF over GST control) in [15]; 1.17 fold enrichment (6-mer frequency, TF over GST control) in assay [16]; 1.05 fold enrichment (6-mer frequency, TF over GST control) in assay [17]; 1.15 fold enrichment (6-mer frequency, TF over GST control) in assay [18].

For the origin of these results see paper PMC7862700, “An all-to-all approach to the identification of sequence-specific readers for epigenetic DNA modifications on cytosine”.
